Source: PubChem (several laboratories)
HDAC3 inh – inhibitors of human histone deacetylase 3 | O15379 | recombinant HDAC3, fluorogenic peptide/trypsin coupled, fluorescence | inhibition, % at 8.3 µM | hit rate 0.15% among 320,000 | AID 2718; in the data active = inhibition above about 26%, passing the limit was not always enough
GC-A act – GC-A (human) enzyme activation; HEK293 GC-A cells, cGMP TR-FRET, EC30 ANP; 0% at EC30 ANP, 100% saturating ANP; P16066; AID 1671463; hit rate 0.14% among 370,000; activation, % at 10 µM; in the data active = activation above about 40%
GC-B act – GC-B (human) receptor activation; HEK293-GC-B cells, CNP EC30, cGMP TR-FRET; 0% at EC30 CNP, 100% saturating CNP; activation, % at 10 µM; hit rate 0.11% among 370,000;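 active = activation at 10 µM reaching about 35% in either raw or pattern-adjusted values, limit read from the data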
ALR H2O2 inh – human ALR oxidase inhibition via reduced H2O2; P55789; purified ALR, DTT oxidation, H2O2 HRP-luminol luminescence; inhibition, % (concentration not given with the values); hit rate 3.8% among 290,000; AID 485317;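 active = mean replicate inhibition above about 79%, with every replicate also reaching it, limit read from the data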
Active calls of the source: *; ? = inconclusive; / = no result shown. The full list was thinned out, with hits kept by preference.

SMILES	HDAC3 inh	GC-A act	GC-B act	ALR H2O2 inh
O=C(Nc1cccc2ccccc12)c1csc([C@@H]2C[C@H](O)[C@@H](CO)O2)n1	/	1.4	-2.4	/
COC(=O)c1c(C(=O)OC)c(-c2ccc(Cl)c(Cl)c2)n2c1CCC2	1.6	17.0	16.7	-11.5
O=C(O)CCC(=O)/C=C/c1ccccc1	3.6	-3.4	-1.4	2.4
Cc1ccccc1C(=O)N1CCN=C1SCc1ccc([N+](=O)[O-])cc1	/	0.4	1.8	/
CCOC(=O)C1CCCN(C(=O)c2ccc(Cl)c(S(=O)(=O)N3CCc4ccccc43)c2)C1 (stereo not given)	/	-2.6	-2.7	/
Cc1ccc(CN(C)C(=O)CCc2nc3sc4c(c3c(=O)[nH]2)CCCC4)o1	2.7	-0.1	1.9	98.2*
O=C(CSc1nnc(CNC(=O)c2ccco2)o1)Nc1ccc(Br)cc1	-1.6	-1.2	-3.9	99.0*
CN1CCc2c(sc3c2C(=O)NC(c2ccc(-c4ccc(Cl)cc4)o2)N3)C1 (stereo not given)	-3.3	2.5	0.3	90.6*
Cc1ccnc(NC(=O)CCc2c[nH]c3ccccc23)c1	4.7	-2.0	-1.6	13.9
CCOC(=O)c1cnc(SCCN2CCOCC2)nc1N	-4.2	2.8	4.0	-2.7
c1ccc(Nc2c(-c3ccco3)nc3ccccn23)cc1	-12.0	8.4	4.5	98.2*
COc1ccc(CN2C(C(=O)NCC(C)C)CSCCS2(=O)=O)cc1 (stereo not given)	/	-1.3	3.4	/
O=C(c1ccc(Cl)cc1)N1CCC(Oc2cccnc2)CC1	/	-4.0	0.7	/
O=C(O)CCc1ccc(-c2ccc(Br)cc2)n1-c1ccc(O)cc1	1.3	16.9	8.0	58.3
C[C@H]1COc2cccc(N3CCSCC3)c2S(=O)(=O)N1	/	7.1	3.3	/
Cc1oc(-c2ccccc2F)nc1CS(=O)CC(=O)NC1CCCC1 (stereo not given)	2.6	-1.2	-1.2	98.7*
Cn1c(SCC(=O)Nc2cccc3ccccc23)nc(O)cc1=O	3.8	-1.2	5.5	98.5*
COc1cc(NC(=O)CSc2c3c(nc4ccccc24)CCC3)cc(OC)c1OC	4.8	-4.6	-3.4	98.4*
Cc1cccc(N2CCN(C(=O)C3CCCN(S(=O)(=O)c4cnc[nH]4)C3)CC2C)c1 (stereo not given)	0.7	1.4	2.6	98.9*
C[C@@H]1CN([C@H](C)CO)C(=O)CCCn2nncc2CO[C@@H]1CN(C)C(=O)Nc1cccc2ccccc12	/	-0.9	-3.4	/
O=S(=O)(c1cccc(-c2cn3cc(Cl)ccc3n2)c1)N1CCOCC1	?	5.3	1.9	32.5
COc1cc(/C=N/NC(=O)c2cccc(NC(=O)c3ccccc3)c2)ccc1O	7.5	0.5	6.0	98.2*
Cc1n[nH]c(C)c1S(=O)(=O)N(CC(=O)NC1CCCC1)c1ccc(C(C)C)cc1	-0.1	-6.8	-4.3	81.0*
COc1ccc(NC2c3ccccc3C(=O)N2c2cccnc2)cc1Cl (stereo not given)	-4.5	-4.1	-2.5	82.6*
CCc1ccc(NC(=O)CSc2nnc(CNC(=O)c3c(F)cccc3Cl)o2)cc1	-14.0	1.6	1.5	98.6*
SMILES	HDAC3 inh	GC-A act	GC-B act	ALR H2O2 inh
COc1cccc(C2C3=C(CCCC3=O)Nc3[nH]n(-c4ccccc4)c(=O)c32)c1 (stereo not given)	14.6	-5.8	-5.8	78.4*
COc1cc(C2c3cc4c(cc3OC(C)(N3CCCC3)C2C)OCO4)cc(OC)c1OC (stereo not given)	/	-31.1	-11.6	/
CC1C(=O)N2CCCc3cc(NC(=O)C4CC4)cc1c32 (stereo not given)	0.5	3.2	-3.8	1.4
C=CCOc1ccc(CNCc2cccnc2)cc1OCC	-3.9	-5.6	7.0	94.4*
O=C(CSc1c2c(nc3ccccc13)CCC2)N1CCCC1	6.8	-2.5	-2.4	97.9*
OCCCNC(=S)Nc1ccc(Nc2ccccc2)cc1	-4.9	-5.4	-2.2	99.1*
C/C(=N/NC(=O)c1cccc(C)c1)c1c(O)cc(C)oc1=O	1.2	-0.5	1.9	29.9
Clc1ccc(CN2C3=NCCN3c3ccccc32)cc1Cl	3.8	-34.4	-17.6	98.2*
CC(=O)Oc1ccc2occ(C(=O)c3cccs3)c2c1	-5.6	0.6	0.3	41.3
CSC1=N/C(=C\c2ccc(C)cc2)C(=O)S1	2.9	4.5	-0.8	/
COc1ccc(C(=O)NNC(=O)c2ccncc2)cc1[N+](=O)[O-]	3.0	3.4	3.3	-7.2
O=C1CSC(c2cccc([N+](=O)[O-])c2)N1c1ccccc1 (stereo not given)	2.3	-1.7	4.0	98.1*
